According to PubChem BioAssay (NCI):
Compounds without any hit were thinned out: in the full panel of roughly 83,000, 20% have a hit.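 Cell lines were cultured in 96-well plates, exposed to a single compound concentration, and assessed for percent growth 48 hours later.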 The source made the active and inactive calls. Rule for the calls: active = growth percent below 10; inactive = the rest.

Legend:
Assay in all cases: NCI-60 one-dose screen, 48 h (100 = growth as untreated, 0 = no growth, -100 = all killed)
Conditions in all cases: 10 µM unless noted
NCI-H23 lung = tested on: NCI-H23 lung
NCI-H226 lung = tested on: NCI-H226 lung
NCI-H322M lung = tested on: NCI-H322M lung
HOP-62 NSCLC = tested on: HOP-62 NSCLC
NCI-H460 lung = tested on: NCI-H460 lung
HOP-92 NSCLC = tested on: HOP-92 NSCLC
NCI-H522 lung = tested on: NCI-H522 lung
A549/ATCC NSCLC = tested on: A549/ATCC NSCLC
786-0 renal = tested on: 786-0 renal
COLO 205 colon = tested on: COLO 205 colon
DU-145 prostate = tested on: DU-145 prostate
K-562 leukemia = tested on: K-562 leukemia
MALME-3M melanoma = tested on: MALME-3M melanoma
MDA-MB-231 breast = tested on: MDA-MB-231 breast
RXF 393 renal = tested on: RXF 393 renal
SF-268 CNS = tested on: SF-268 CNS
SF-295 CNS = tested on: SF-295 CNS
SF-539 CNS = tested on: SF-539 CNS
UACC-257 melanoma = tested on: UACC-257 melanoma
M14 melanoma = tested on: M14 melanoma

Measured: growth

O=C1/C(=C/c2ccc(-c3ccc(Br)cc3)o2)SC(=S)N1CCc1ccc(O)cc1
active: 786-0 renal 5.73% | COLO 205 colon -27.8% | K-562 leukemia 3.25%
inactive: NCI-H23 lung 75.8% | NCI-H226 lung 90.2% | NCI-H322M lung 84.5% | HOP-62 NSCLC 90.6% | NCI-H460 lung 60.3% | HOP-92 NSCLC 60% | NCI-H522 lung 13.7% | A549/ATCC NSCLC 67.5% | DU-145 prostate 15.7% | MALME-3M melanoma 73.5% | MDA-MB-231 breast 82.9% | RXF 393 renal 80.5% | SF-268 CNS 44.4% | SF-295 CNS 100% | SF-539 CNS 86.5% | UACC-257 melanoma 77.4% | M14 melanoma 50.9%

COc1ccc(/C=C2\C(=O)N=C3N2NC(c2cc(Br)ccc2O)C=C(C)N3c2ccccc2)cc1 (stereo not given)
inactive: NCI-H23 lung 94.7% | NCI-H226 lung 85.1% | NCI-H322M lung 97.3% | HOP-62 NSCLC 108% | NCI-H460 lung 104% | HOP-92 NSCLC 93.6% | NCI-H522 lung 95.1% | A549/ATCC NSCLC 96% | 786-0 renal 101% | COLO 205 colon 115% | DU-145 prostate 104% | K-562 leukemia 97.3% | MALME-3M melanoma 92.2% | MDA-MB-231 breast 92.8% | RXF 393 renal 97.7% | SF-268 CNS 100% | SF-295 CNS 101% | SF-539 CNS 99.9% | UACC-257 melanoma 96.7% | M14 melanoma 98.8%

Cc1cc(N)c2cc(NC(=O)/C=C\c3ccccc3Cl)ccc2n1
active: NCI-H23 lung -85.4% | NCI-H226 lung -70.7% | NCI-H322M lung -83.3% | HOP-62 NSCLC -71.5% | NCI-H460 lung -78.3% | HOP-92 NSCLC -69.5% | NCI-H522 lung -70.7% | A549/ATCC NSCLC -43.5% | 786-0 renal -81.3% | COLO 205 colon -65.9% | DU-145 prostate -92.8% | K-562 leukemia -31.9% | MALME-3M melanoma -76.2% | MDA-MB-231 breast -87.1% | RXF 393 renal -78.2% | SF-268 CNS -76.6% | SF-295 CNS -80.4% | SF-539 CNS -91.3% | UACC-257 melanoma -49.2% | M14 melanoma -70.9%

CN1CCN(C(=O)OCc2ccc3c(Cl)cc(Cl)c(O)c3n2)CC1
inactive: NCI-H23 lung 59.6% | NCI-H226 lung 98.3% | NCI-H322M lung 60% | HOP-62 NSCLC 45.9% | NCI-H460 lung 66.8% | HOP-92 NSCLC 71.1% | NCI-H522 lung 79.6% | A549/ATCC NSCLC 62.5% | 786-0 renal 86.6% | COLO 205 colon 107% | DU-145 prostate 56.3% | K-562 leukemia 18.1% | MALME-3M melanoma 81% | MDA-MB-231 breast 90.5% | RXF 393 renal 71.3% | SF-268 CNS 53.3% | SF-295 CNS 45.3% | SF-539 CNS 66.2% | UACC-257 melanoma 89.3% | M14 melanoma 55.4%

N#CC1=C(N)Oc2c(sc3c(Br)cccc23)C1c1ccc(F)cc1 (stereo not given)
inactive: NCI-H23 lung 31.1% | NCI-H226 lung 36.6% | NCI-H322M lung 41.3% | HOP-62 NSCLC 26.3% | HOP-92 NSCLC 41% | A549/ATCC NSCLC 24.1% | 786-0 renal 12.2% | DU-145 prostate 24.1% | MALME-3M melanoma 49.4% | MDA-MB-231 breast 16.9% | SF-268 CNS 25.5% | UACC-257 melanoma 74.1%
active: NCI-H460 lung 9.57% | NCI-H522 lung -6.79% | COLO 205 colon -35.7% | K-562 leukemia 9.02% | RXF 393 renal -2.88% | SF-295 CNS 5.32% | SF-539 CNS -27.1% | M14 melanoma 9.58%

Cc1ccc(Cc2cnc(NC(=O)c3cc(Br)cs3)s2)cc1
inactive: NCI-H23 lung 73.1% | NCI-H226 lung 73.1% | NCI-H322M lung 79.7% | HOP-62 NSCLC 50.8% | NCI-H460 lung 46.7% | HOP-92 NSCLC 59.1% | NCI-H522 lung 34.3% | A549/ATCC NSCLC 51% | 786-0 renal 67.8% | COLO 205 colon 80% | DU-145 prostate 84.9% | K-562 leukemia 15% | MALME-3M melanoma 56.5% | MDA-MB-231 breast 70.9% | RXF 393 renal 71.4% | SF-268 CNS 71.7% | SF-295 CNS 43.8% | SF-539 CNS 66.4% | UACC-257 melanoma 79.5% | M14 melanoma 30.4%

CN1CCN(c2ccc(NC(=O)c3nc4ccc5[nH]ncc5c4c4c3CCCC4)cc2C(F)(F)F)CC1
inactive: NCI-H23 lung 90.2% | NCI-H226 lung 80% | NCI-H322M lung 86.3% | HOP-62 NSCLC 72.2% | HOP-92 NSCLC 49.2% | NCI-H522 lung 76.7% | A549/ATCC NSCLC 60.2% | 786-0 renal 34.3% | COLO 205 colon 59.3% | MALME-3M melanoma 33.1% | MDA-MB-231 breast 45.8% | RXF 393 renal 72.3% | SF-268 CNS 78% | SF-295 CNS 97.9% | SF-539 CNS 89.6% | UACC-257 melanoma 98.7% | M14 melanoma 79.5%
active: NCI-H460 lung -55.4% | DU-145 prostate -27.9% | K-562 leukemia 7.04%

C#CCn1cnc2c(Nc3cccc(NC(=O)C=C)c3)ncnc21
inactive: NCI-H23 lung 89.7% | NCI-H226 lung 66.3% | NCI-H322M lung 103% | HOP-62 NSCLC 75.2% | NCI-H460 lung 80.3% | HOP-92 NSCLC 68.5% | NCI-H522 lung 79.4% | A549/ATCC NSCLC 63.9% | 786-0 renal 61.7% | COLO 205 colon 84.4% | DU-145 prostate 86.4% | K-562 leukemia 72.7% | MALME-3M melanoma 78.9% | MDA-MB-231 breast 80% | RXF 393 renal 85.2% | SF-268 CNS 63.4% | SF-295 CNS 80.5% | SF-539 CNS 66.8% | UACC-257 melanoma 75.6% | M14 melanoma 76.6%
